Measurements taken from PubChem BioAssay.
Active and inactive are the calls of the source. Unless noted, the rule behind the calls is not given here.

Legend:
[1] = resazurin metabolic signal in HepG2 cells – cell-based, resazurin fluorescence, 24 h, PK04 Diversity Set, profiling panel (AID 1172); conditions: HepG2 viability, higher = more signal
[2] = budding yeast growth changes without added modifier – OD600, strain BY4716, 24 h, basal condition, primary screen (AID 1173); conditions: S. cerevisiae BY4716 growth, OD600, 24 h; higher = more signal, called active from +8 up or from −8 down
[3] = viability profiling in MM1S myeloma cells – cell-based, resazurin fluorescence, basal, 24 h, PK04 Diversity Set, profiling panel (AID 1174); conditions: higher = more signal, called active from +8 up or from −8 down;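 note: MM1S multiple myeloma cell line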
[4] = molecular target: Dihydroorotate dehydrogenase (quinone), mitochondrial (Plasmodium falciparum (isolate 3D7)) (UniProt Q08210); assay: inhibition of P. falciparum DHODH – biochemical, C-terminal His tag, absorbance 600 nm, primary screen (AID 1175); conditions: PfDHODH enzyme, DCIP absorbance 600 nm; higher = more signal, called active from +8 up or from −8 down;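 note: recombinant parasite enzyme with a five histidine tag at its C terminus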
Chain of Dihydroorotate dehydrogenase (quinone), mitochondrial (Plasmodium falciparum (isolate 3D7)) (Q08210 whole entry, looked up): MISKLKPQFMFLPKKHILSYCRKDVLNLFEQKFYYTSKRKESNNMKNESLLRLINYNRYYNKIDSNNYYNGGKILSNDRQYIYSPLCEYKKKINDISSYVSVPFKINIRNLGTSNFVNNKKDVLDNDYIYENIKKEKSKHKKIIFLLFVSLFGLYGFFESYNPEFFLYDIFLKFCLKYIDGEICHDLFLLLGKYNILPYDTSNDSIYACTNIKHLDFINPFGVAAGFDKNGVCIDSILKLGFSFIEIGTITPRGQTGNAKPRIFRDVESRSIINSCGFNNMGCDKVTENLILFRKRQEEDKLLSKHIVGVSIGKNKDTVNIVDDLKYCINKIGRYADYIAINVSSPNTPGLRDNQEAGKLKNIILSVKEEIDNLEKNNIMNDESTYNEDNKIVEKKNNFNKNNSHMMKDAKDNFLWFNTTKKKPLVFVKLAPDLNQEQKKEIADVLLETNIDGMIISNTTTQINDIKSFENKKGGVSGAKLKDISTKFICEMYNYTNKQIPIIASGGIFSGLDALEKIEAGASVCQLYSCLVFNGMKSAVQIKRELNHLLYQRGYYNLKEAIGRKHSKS

[5] = inhibition of PAO1 biofilm formation – strain PAO1, LB-PBS medium, absorbance 600 nm, primary screen (AID 1176); conditions: P. aeruginosa PAO1 growth/biofilm, A600, 12 h; higher = more signal
[6] = growth modulation of vineyard yeast isolate – strain RM11-1a, OD600, basal, 24 h, primary screen (AID 1177);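 note: cultures grown under basal conditions with no added stressor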; conditions: S. cerevisiae RM11-1a growth, OD600, 24 h; higher = more signal, called active from +8 up or from −8 down
[7] = growth of efflux-deficient E. coli DRC39 – strain DRC39, OD650, 24 h, E. coli filamentation inducers, primary screen (AID 1178);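 note: growth measured as culture turbidity by optical density at 650 nm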; conditions: E. coli DRC39 acrAB, higher = more signal, called active from +8 up or from −8 down
[8] = growth of efflux-deficient E. coli DRC39 – strain DRC39, OD650, 48 h, E. coli filamentation inducers, primary screen (AID 1179);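 note: screen aims at cell division blockers that make cells filament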; conditions: E. coli DRC39 delta-acrAB growth, higher = more signal, called active from +8 up or from −8 down
[9] = viability profiling in RPMI8226 myeloma cells – cell-based, resazurin fluorescence, basal, 24 h, PK04 Diversity Set, profiling panel (AID 1180); conditions: higher = more signal;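 note: RPMI8826 multiple myeloma cell line at 5000 cells per well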
[10] = molecular target: E3 ubiquitin-protein ligase XIAP (Homo sapiens) (UniProt P98170); assay: small molecules binding XIAP protein – biophysical, small-molecule microarray, fluorescence 635 nm, primary screen (AID 1181); conditions: higher = more signal;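 note: score merges 667 nm emission and signal to noise over triplicate slides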
Chain of E3 ubiquitin-protein ligase XIAP (Homo sapiens) (P98170 whole entry, looked up, the tested form may be a part): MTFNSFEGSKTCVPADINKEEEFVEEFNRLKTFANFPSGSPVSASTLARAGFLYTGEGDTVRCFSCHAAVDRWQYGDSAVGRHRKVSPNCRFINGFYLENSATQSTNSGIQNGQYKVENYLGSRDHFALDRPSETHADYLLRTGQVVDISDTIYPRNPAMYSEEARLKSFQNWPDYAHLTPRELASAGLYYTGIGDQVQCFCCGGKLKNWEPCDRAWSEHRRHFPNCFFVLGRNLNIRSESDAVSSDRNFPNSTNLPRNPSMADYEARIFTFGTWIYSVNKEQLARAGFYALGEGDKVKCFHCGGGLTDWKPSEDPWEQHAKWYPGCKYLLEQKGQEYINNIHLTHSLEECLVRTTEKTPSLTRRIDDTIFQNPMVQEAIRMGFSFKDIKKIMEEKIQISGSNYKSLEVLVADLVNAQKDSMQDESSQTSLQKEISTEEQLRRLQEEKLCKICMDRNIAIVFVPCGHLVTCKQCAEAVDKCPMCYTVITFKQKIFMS

[11] = tested on: XIP peptide (Xip251-270) binding; assay: XIP fragment 251-270 binding compounds – biochemical, small-molecule microarray, fluorescence 635/667 nm, 0.1 µg/mL protein, primary screen (AID 1182); conditions: fluorescent protein binding, 635 nm, higher = more signal, called active from +8 up or from −8 down
[12] = tested on: XIP peptide (Xip251-270); assay: compounds binding XIP fragment 251-270 – biochemical, small-molecule microarray, fluorescence 635/667 nm, 0.5 µg/mL protein, primary screen (AID 1183); conditions: fluorescence 635 nm, higher = more signal
[13] = blood-stage malaria parasite viability loss – strain 3D7, DAPI fluorescence, 100 nL, primary screen (AID 1184);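 note: parasites grown inside human red blood cells in medium with human serum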; conditions: P. falciparum 3D7 growth, 3 d, higher = more signal
[14] = molecular target: Homeobox protein Hox-A13 (Mus musculus) (UniProt Q62424); assay: disruptors of Hoxa13 oligonucleotide interaction – biochemical, fluorescence polarization, labeled oligonucleotide, primary screen (AID 1185); conditions: Hoxa13:DNA binding, 15 min, higher = more signal, called active from +8 up or from −8 down
Chain of Homeobox protein Hox-A13 (Mus musculus) (Q62424 whole entry, looked up): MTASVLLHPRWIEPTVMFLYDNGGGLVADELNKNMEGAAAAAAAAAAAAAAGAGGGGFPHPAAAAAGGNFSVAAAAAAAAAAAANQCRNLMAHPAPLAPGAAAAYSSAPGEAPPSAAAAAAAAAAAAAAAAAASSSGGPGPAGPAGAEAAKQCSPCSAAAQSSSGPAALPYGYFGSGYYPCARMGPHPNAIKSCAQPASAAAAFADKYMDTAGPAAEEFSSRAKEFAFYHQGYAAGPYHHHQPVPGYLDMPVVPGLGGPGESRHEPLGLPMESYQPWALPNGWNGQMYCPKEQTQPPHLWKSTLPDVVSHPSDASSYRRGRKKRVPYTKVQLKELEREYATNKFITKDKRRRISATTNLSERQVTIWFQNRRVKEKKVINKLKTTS

[15] = blockers of DNA damage checkpoint Chk1 activation – imaging, HeLa, hydroxyurea, phospho-Chk1 antibody, percent positive cells, primary screen (AID 1186); conditions: hydroxyurea-induced phospho-Chk1 immunofluorescence imaging, higher = more signal
[16] = blockers of DNA damage checkpoint Chk1 activation – imaging, HeLa, hydroxyurea, phospho-Chk1 nuclear intensity, primary screen (AID 1187); conditions: hydroxyurea-induced phospho-Chk1 immunofluorescence imaging, higher = more signal

SMILES | z-score [1] | z-score [2] | z-score [3] | composite z-score [4] | z-score [5] | z-score [6] | z-score [7] | z-score [8] | z-score [9] | composite z-score [10] | composite z-score [11] | composite z-score [12] | z-score [13] | z-score [14] | z-score [15] | z-score [16]
COc1ccc([Si](C)(C)[C@@H]2[C@@H](CC(=O)N3Cc4ccccc4C[C@H]3CO)O[C@]3(C(=O)N(Cc4cccc(N5CCC5=O)c4)c4ccccc43)[C@H]2C)cc1 | -0.0715 | 0.984 (inactive) | -0.922 (inactive) | -3.46 (inactive) | 2.04 (inactive) | 1.38 (inactive) | 0.249 (inactive) | -0.0051 (inactive) | -0.828 | 0.0819 | 0.607 (inactive) | 0.736 | -2.55 | -1.51 (inactive) | -0.342 (inactive) | -0.0386 (inactive)
CCCC=C(CCC)[C@@H](NS(=O)(=O)c1ccc(Cl)cc1)c1ccc(C(=O)OC)cc1 | 1.16 | 0.295 (inactive) | 0.349 (inactive) | -0.336 (inactive) | -0.719 (inactive) | -0.907 (inactive) | 0.198 (inactive) | -1.16 (inactive) | 0.0665 | -0.122 | -0.126 (inactive) | 0.536 | 0.198 | -1.43 (inactive) | 0.47 (inactive) | 0.175 (inactive)
CCCC[C@@H]1C[C@H]1[C@@H](NC(=O)c1cccnc1)c1ccc(Cl)cc1 | 0.562 | -6.77 (inactive) | -0.731 (inactive) | 0.303 (inactive) | -0.0019 (inactive) | -2.78 (inactive) | 0.014 (inactive) | -0.0491 (inactive) | -0.663 | -0.0948 | -1.19 (inactive) | -1.83 | -0.577 | 1.33 (inactive) | -0.308 (inactive) | -0.437 (inactive)
O=C1O[C@@H](c2ccccc2)[C@@H](c2ccccc2)N2[C@@H](c3ccccc3OCCO)[C@]3(C(=O)Nc4ccc(C#CC5(O)CCCCCC5)cc43)[C@@H](C(=O)N3CCN(c4ncccn4)CC3)[C@H]12 | 0.0783 | 1.62 (inactive) | -1.18 (inactive) | 0.937 (inactive) | 1.94 (inactive) | 4.01 (inactive) | -0.418 (inactive) | 0.247 (inactive) | -0.737 | 0.372 | -0.0661 (inactive) | 0.661 | -2.17 | -1.01 (inactive) | -0.0019 (inactive) | 0.451 (inactive)
COCC(=C=CC[C@H](O)c1cccc(OCCO)c1)CCO | 0.72 | 0.161 (inactive) | 0.491 (inactive) | -0.326 (inactive) | 0.154 (inactive) | 0.896 (inactive) | 0.128 (inactive) | 0.398 (inactive) | 0.557 | 0.0153 | 1.15 (inactive) | 0.433 | 0.547 | -2.29 (inactive) | -0.0132 (inactive) | -0.479 (inactive)
C=C(CCCC)C(=O)CC[C@@H](OC(C)=O)c1ccc(CO)o1 | 0.519 | -12.9 (active) | 0.292 (inactive) | -8.56 (active) | 1.27 (inactive) | -0.944 (inactive) | 0.435 (inactive) | 0.339 (inactive) | 0.624 | 0.151 | 0.247 (inactive) | 0.337 | -0.201 | -3.66 (inactive) | 0.593 (inactive) | 0.245 (inactive)
O=C1C2C=CC(C(O)C=Cc3ccc([N+](=O)[O-])cc3)N(Nc3ccccc3F)C2C(=O)N1c1ccccc1 (stereo not drawn) | -0.964 | 2.18 (inactive) | -0.747 (inactive) | 1.06 (inactive) | 1.58 (inactive) | 1.6 (inactive) | -0.388 (inactive) | -0.138 (inactive) | -0.381 | 0.0101 | 0.308 (inactive) | 0.774 | -0.448 | -4.79 (inactive) | -0.668 (inactive) | -1.16 (inactive)
[N-]=[N+]=NCc1ccccc1[C@@H]1OC(c2ccc(OCCCO)cc2)=N[C@]1(CCS(=O)(=O)c1ccccc1)C(N)=O | -0.493 | -0.583 (inactive) | -0.163 (inactive) | -0.449 (inactive) | -0.651 (inactive) | 0.573 (inactive) | 0.0745 (inactive) | 0.859 (inactive) | 0.0529 | 0.243 | 0.57 (inactive) | 0.869 | -0.397 | -3.55 (inactive) | -0.0248 (inactive) | 0.227 (inactive)
COc1ccc(NC(=O)O[C@H]2[C@H](OC(=O)c3cc4ccccc4[nH]3)[C@@H](OC(=O)c3cc4ccccc4[nH]3)[C@@H](OC)O[C@@H]2CO)cc1 | -1.08 | -0.302 (inactive) | -1.68 (inactive) | -0.558 (inactive) | 0.305 (inactive) | -0.575 (inactive) | 1.13 (inactive) | 1.53 (inactive) | -1.69 | 0.103 | 1.54 (inactive) | -0.135 | -2.16 | -3.86 (inactive) | -0.335 (inactive) | -0.331 (inactive)
COCCOC(=O)N1C(=O)[C@@]2(c3ccccc31)[C@H](C(N)=O)[C@H]1C(=O)O[C@H](c3ccccc3)[C@H](c3ccccc3)N1[C@@H]2c1ccc(O)cc1 | -0.755 | -0.494 (inactive) | -0.593 (inactive) | -0.294 (inactive) | 0.806 (inactive) | 0.275 (inactive) | 0.396 (inactive) | 0.787 (inactive) | -1.01 | 0.175 | -0.114 (inactive) | 0.726 | 0.373 | -4.73 (inactive) | -0.0504 (inactive) | -0.194 (inactive)
C=CC[C@@]1(C(=O)N2CCCCC2)N=C(c2ccc(OCCCO)cc2)O[C@@H]1c1ccccc1N=[N+]=[N-] | -0.355 | -1.02 (inactive) | -1.62 (inactive) | 0.479 (inactive) | 0.302 (inactive) | 0.597 (inactive) | 0.985 (inactive) | -0.682 (inactive) | -0.963 | 0.13 | 0.195 (inactive) | 0.602 | -1.94 | -2.64 (inactive) | -0.679 (inactive) | -0.667 (inactive)
COC(=O)[C@@]1(Cc2ccccc2)[C@H]2c3cc(C(=O)N4CCCC4)n(Cc4ccc(O)c(OC)c4)c3C[C@H]2CN1C(=O)c1ccccc1 | -1.82 | 1.93 (inactive) | -0.948 (inactive) | 0.05 (inactive) | 0.675 (inactive) | 1.8 (inactive) | -1.12 (inactive) | -0.697 (inactive) | -2.74 | 0.224 | 0.469 (inactive) | -0.333 | -1.32 | -4.6 (inactive) | 1.13 (inactive) | 0.678 (inactive)
CCCNC(=O)[C@@H]1c2ccccc2C(=O)N(Cc2ccccc2OC)[C@H]1c1ccc(CO)cc1 | -0.314 | -0.42 (inactive) | -1.32 (inactive) | -0.486 (inactive) | -0.0933 (inactive) | 0.262 (inactive) | 0.324 (inactive) | 0.285 (inactive) | -0.694 | -0.113 | 0.273 (inactive) | 0.85 | -1.54 | -3.2 (inactive) | -0.175 (inactive) | -0.0848 (inactive)
